Source: PubChem BioAssay AID1159580 (chemical genetic matrix, 2015)
“And” between values parts separate entries of the source, which are not always exact repeats. Identical values can stand only once. Screen size: about 5,500 compounds; about 2,000 (36%) were called active. Roughly 18% stayed inconclusive and do not appear here. Rule as the data show it: active = normalized growth mostly below about 0.91 (no sharp cut-off); inconclusive = no clear call, values can overlap the other calls; inactive = mostly above about 0.92. Some of the results follow.

Test: chemical genetic growth profiling, strain panel (AID 1159580);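 also: tested at 20 µM; growth read once vehicle control cultures reached saturation at 30 °C; 1 = growth at the plate median or of vehicle wells; lower values mean less growth of the strain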
Conditions: S. cerevisiae deletion strains, growth OD

Measured: normalized growth

Oc1c(Cl)cc(Cl)c2cccnc12
active: locus YAL013W, strain DEP1, hits give low values 0.0554 | locus YAL021C, strain ccr4, hits give low values 0.0642 | locus YAL026C, strain drs2, hits give low values 0.0607 | locus YAL030W, strain snc1, hits give low values 0.0606 | locus YBL061C, strain skt5, hits give low values 0.0718 | locus YBR009C, strain hhf1, hits give low values 0.0665 | locus YBR021W, strain FUR4, hits give low values 0.0914 | locus YBR023C, strain chs3, hits give low values 0.0713 | locus YBR171W, strain sec66, hits give low values 0.083 | locus YBR229C, strain ROT2, hits give low values 0.0477 | locus YBR231C, strain swc5, hits give low values 0.0819 | locus YBR279W, strain paf1, hits give low values 0.064 | locus YCL011C, strain gbp2, hits give low values 0.0637 | locus YCL016C, strain dcc1, hits give low values 0.0656 | locus YCL029C, strain bik1, hits give low values 0.0628 | locus YCL061C, strain MRC1, hits give low values 0.0645 | locus YCL069W, strain vba3, hits give low values 0.0656 | locus YCR088W, strain abp1, hits give low values 0.0623 | locus YDL005C, strain med2, hits give low values 0.0757 | locus YDL035C, strain GPR1, hits give low values 0.0525 | locus YDL040C, strain nat1, hits give low values 0.0611 | locus YDL074C, strain BRE1, hits give low values 0.0827 | locus YDL101C, strain DUN1, hits give low values 0.0602 | locus YDL134C, strain PPH21, hits give low values 0.0491 | locus YDL185W, strain tfp1, hits give low values 0.0641 | locus YDL192W, strain arf1, hits give low values 0.0659 | locus YDR001C, strain nth1, hits give low values 0.0589 | locus YDR069C, strain doa4, hits give low values 0.0663 | locus YDR101C, strain arx1, hits give low values 0.0587 | locus YDR137W, strain rgp1, hits give low values 0.113 | locus YDR150W, strain NUM1, hits give low values 0.0572 | locus YDR159W, strain sac3, hits give low values 0.0885 | locus YDR162C, strain NBP2, hits give low values 0.0476 | locus YDR195W, strain ref2 0.117 | locus YDR297W, strain sur2, hits give low values 0.067 | locus YDR318W, strain mcm21, hits give low values 0.0673 | locus YDR334W, strain swr1, hits give low values 0.0629 | locus YDR335W, strain msn5, hits give low values 0.0654 | locus YDR388W, hits give low values 0.0609 | locus YDR392W, strain spt3, hits give low values 0.0726 | locus YDR502C, strain sam2, hits give low values 0.0656 | locus YEL003W, strain gim4, hits give low values 0.0637 | locus YEL037C, strain rad23, hits give low values 0.0639 | locus YEL061C, strain CIN8 (second series), hits give low values 0.0636 | locus YEL061C, strain CIN8, hits give low values 0.0482 | locus YER015W, strain faa2, hits give low values 0.0692 | locus YER016W, strain bim1, hits give low values 0.0695 | locus YER110C, hits give low values 0.08 | locus YER111C, strain swi4, hits give low values 0.0742 | locus YER155C, strain BEM2 (second series), hits give low values 0.0894 | locus YER155C, strain BEM2, hits give low values 0.0642 | locus YER167W, strain BCK2, hits give low values 0.0516 | locus YFR010W, strain ubp6, hits give low values 0.0659 | locus YGL078C, strain dbp3, hits give low values 0.0639 | locus YGL086W, strain mad1, hits give low values 0.0594 | locus YGL167C, strain pmr1, hits give low values 0.0827 | locus YGL173C, strain kem1, hits give low values 0.076 | locus YGL227W, strain vid30, hits give low values 0.0665 | locus YGL240W, strain doc1, hits give low values 0.0841 | locus YGL248W, strain PDE1, hits give low values 0.0454 | locus YGL253W, strain hxk2, hits give low values 0.0551 | locus YGR078C, strain PAC10, hits give low values 0.0521 | locus YGR135W, strain pre9, hits give low values 0.0748 | locus YGR229C, strain SMI1, hits give low values 0.0589 | locus YGR252W, strain gcn5, hits give low values 0.158 | locus YHR013C, strain ard1, hits give low values 0.111 | locus YHR027C, strain rpn1, hits give low values 0.0681 | locus YHR030C, strain SLT2, hits give low values 0.0506 and 0.116 | locus YHR079C, strain IRE1 (second series), hits give low values 0.0598 | locus YHR079C, strain IRE1, hits give low values 0.119 | locus YHR094C, strain hxt1, hits give low values 0.0629 | locus YHR129C, strain ARP1, hits give low values 0.0524 | locus YHR142W, strain chs7, hits give low values 0.0684 | locus YHR200W, strain rpn10, hits give low values 0.066 | locus YIL066C, strain RNR3, hits give low values 0.0479 | locus YIL073C, strain SPO22, hits give low values 0.128 | locus YIL125W, strain kgd1, hits give low values 0.0656 | locus YIR030C, strain dcg1, hits give low values 0.0607 | locus YJL092W, strain hpr5, hits give low values 0.0625 | locus YJL095W, strain BCK1 (second series), hits give low values 0.0621 | locus YJL095W, strain BCK1, hits give low values 0.0584 and 0.118 | locus YJL115W, strain asf1, hits give low values 0.0757 | locus YJL129C, strain trk1, hits give low values 0.089 | locus YJL134W, strain LCB3, hits give low values 0.0493 | locus YJL154C, strain vps35, hits give low values 0.0617 | locus YJL164C, strain tpk1, hits give low values 0.062 | locus YJL166W, strain qcr8, hits give low values 0.0623 | locus YJL168C, strain set2, hits give low values 0.0626 | locus YJL187C, strain SWE1 (second series), hits give low values 0.0481 | locus YJL187C, strain SWE1, hits give low values 0.0669 | locus YJR043C, strain POL32, hits give low values 0.0614
